Test results reported in PubChem BioAssay AID1851 (National Center for Advancing Translational Sciences (NCATS), 2009).
The whole screen tested about 16,000 compounds, of which about 5,800 (36%) were called active. Another 23% or so got no clear call; they are omitted. Some of the results follow. Values without a mark were called inactive. Calls come from the whole dose curve; as a rule, active = well fitted curve in the direction sought with a large enough effect; inconclusive = small, poorly fitted or top-dose-only effect, or effect the other way; inactive = no such curve, though single readings can be large or run the other way.
% is set by controls: 0 for no effect and ±100 for the full control effect.

Each compound was assayed against Cytochrome P450 2C19 (Homo sapiens) (UniProt P33261) (assay: Cytochrome panel assay with activity outcomes). Details: recombinant CYP, pro-luciferin dealkylation, luminescence, p450-cyp2c19; series mostly up to 57.1 µM; activity, negative = inhibition: at the top concentration.
Chain of Cytochrome P450 2C19 (Homo sapiens) (P33261 whole entry, looked up): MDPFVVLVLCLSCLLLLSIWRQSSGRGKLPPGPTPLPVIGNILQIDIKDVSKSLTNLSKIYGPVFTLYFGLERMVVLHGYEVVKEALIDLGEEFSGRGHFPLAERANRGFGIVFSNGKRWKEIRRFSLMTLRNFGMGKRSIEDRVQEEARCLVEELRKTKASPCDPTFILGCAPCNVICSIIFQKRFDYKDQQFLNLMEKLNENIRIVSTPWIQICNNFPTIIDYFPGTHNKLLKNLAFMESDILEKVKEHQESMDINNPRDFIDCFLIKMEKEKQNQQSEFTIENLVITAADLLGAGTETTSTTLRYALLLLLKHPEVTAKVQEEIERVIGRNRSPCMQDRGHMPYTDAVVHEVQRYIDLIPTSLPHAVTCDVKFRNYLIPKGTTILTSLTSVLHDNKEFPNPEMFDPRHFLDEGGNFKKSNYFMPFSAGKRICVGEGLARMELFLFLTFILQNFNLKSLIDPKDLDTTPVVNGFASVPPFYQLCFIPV
`COCCn1c(=O)c(-c2cn(C)c3ccccc23)nc2cnc(N3CCNCC3)nc21` was tested, and the “activity, negative = inhibition” value was -24.4%.
For `O=c1cnc2cnc(N3CCOCC3)nc2n1CCc1ccccc1`, the AC50 was 0.1 µM (active).
For `N#Cc1cccc(NC(=O)N2CCCC3(CCN(C(=O)c4cccc(F)c4)CC3)C2)c1`, the “activity, negative = inhibition” value was -37.4%.
In the case of `CSc1ccc(CNc2ccccc2)cc1`, the AC50 is reported as 0.631 µM (active).
In the case of `Cc1noc(C)c1C(=O)N1CCC2(CCN(C(=O)NC(C)C)CC2)CC1`, the AC50 is reported as “inactive”.
`C=CCOc1ccc(CNC(C)(C)CO)cc1OCC` was tested, and the “activity, negative = inhibition” value was 68%.
In the case of `NC(=O)CNC(=O)[C@@H]1CC2(CC(c3cccc([N+](=O)[O-])c3)=NO2)CN1C(=O)c1ccccc1` (stereo partly drawn), the “activity, negative = inhibition” value is reported as -22.4%.
With `C=CCOc1ccc(CNC(C)(C)CO)cc1OC` the “activity, negative = inhibition” value was 23.4%.
For `Cn1c(=O)cc(SCC(=O)NCCN2CCN(c3ccccc3F)CC2)c2cc(Cl)ccc21`, the AC50 was 11.2 µM (active).
`O=C1C(=O)c2ccccc2C(O)=C1C(CCc1ccccc1)C1=C(O)c2ccccc2C(=O)C1=O` was tested, and the activity, negative = inhibition was 21.7% [at 11.4 µM].
`CC(=O)N(CC(O)CN(C(C)=O)c1c(I)c(C(=O)NC[C@@H](O)CO)c(I)c(C(=O)NC[C@@H](O)CO)c1I)c1c(I)c(C(=O)NC[C@@H](O)CO)c(I)c(C(=O)NC[C@@H](O)CO)c1I` was tested, and the activity, negative = inhibition was -17% [at 25.6 µM].
With `COc1cccc(OC)c1OCCCCN1CCCC1` the “activity, negative = inhibition” value was -25.6%.
In the case of `CCc1ccc(/C=C\C(=O)N2CCc3ccccc3C2)cc1`, the AC50 is reported as 4.47 µM (active).
For `COCc1c(C(N)=O)nnn1-c1nonc1N`, the “activity, negative = inhibition” value was -13.1%.
In the case of `O=C(/C=C/c1ccco1)NC(=S)Nc1ccc(N2CCOCC2)c(Cl)c1`, the AC50 is reported as 11.2 µM (active).
For `COc1ccc(C(=O)Nc2cccc(OC(=O)c3ccc(C)c(C)c3)c2)cc1`, the AC50 was 7.94 µM (active).
With `CCCc1nn2c(=O)c(C(c3ccc(C)cc3)c3c(O)nc4sc(CCC)nn4c3=O)c(O)nc2s1` the “activity, negative = inhibition” value was -17.5%.
`CCn1c2ccccc2c2cc(NS(=O)(=O)c3ccccc3C)ccc21` was tested, and the AC50 was 0.282 µM (active).
`COc1cccc(Cn2c(=O)c(-c3cccs3)nc3cnc(N4CCNCC4)nc32)c1` was tested, and the AC50 was 31.6 µM (active).
For `Oc1ccccc1-c1cc(-c2ccccc2)no1`, the AC50 was 7.94 µM (active).
In the case of `O=C(Cn1c(C(F)(F)F)nc2ccccc21)c1ccc(F)cc1`, the AC50 is reported as 1.58 µM (active).
`CC(C)(C)C(=O)N1CCC(O)(CS(=O)(=O)Cc2ccc(Cl)cc2)CC1` was tested, and the “activity, negative = inhibition” value was -29.6%.
For `CCCC(C(=O)Nc1nccs1)c1ccccc1` (stereo not drawn), the AC50 was 3.16 µM (active).
With `CCC(NC(=O)C1(C)CC1(Br)Br)c1ccc(C)cc1` (stereo not drawn) the AC50 was 2.51 µM (active).
In the case of `Cc1noc(C)c1C(=O)N1CCC2(CCCN(C(c3ccccc3)c3ccccc3)C2)CC1`, the “activity, negative = inhibition” value is reported as -32.8%.
`Cc1ccc(-n2nc3ccc(NC(=O)c4ccc5c(c4)OCO5)cc3n2)cc1` was tested, and the “activity, negative = inhibition” value was -26.9%.
`O=C(CCC1CCCCC1)Nc1c2c(nn1-c1ccc(F)cc1)CS(=O)(=O)C2` was tested, and the AC50 was 15.8 µM (active).
In the case of `COc1ccc(-c2nc3cnc(N4CCN(C)CC4)nc3n(CCC#N)c2=O)cc1`, the “activity, negative = inhibition” value is reported as -0.278%.
`COc1ccc(CN(C(=O)Cc2cccs2)C(C(=O)NC2CCCC2)c2ccncc2)cc1` (stereo not drawn) was tested, and the AC50 was 1.78 µM (active).
`CC(C)(N=NC(C)(C)C(=N)N)C(=N)N` gave an activity, negative = inhibition of 41.9% [at 11.4 µM].
For `CCn1c(SCC(=O)NC2CCCCC2)nnc1-c1cc2cccc(OC)c2o1`, the AC50 was 10 µM (active).
`COc1ccc(CO/N=C/c2c(C)[nH]c(=O)[nH]c2=O)cc1` was tested, and the “activity, negative = inhibition” value was -20%.
In the case of `c1ccc2sc(SCCSc3nc4ccccc4s3)nc2c1`, the activity, negative = inhibition is reported as 6.86% [at 11.4 µM].
`O=C1N/C(=C\c2ccc(N3CCOCC3)c(F)c2)C(=O)N1Cc1ccccc1` was tested, and the AC50 was 14.1 µM (active).
`NC(=O)C(=O)O` was tested, and the “activity, negative = inhibition” value was 9.7%.
Work on `CC1(C)O[C@H]2[C@@H](O1)[C@@H](On1nnc3ccc(Cl)cc31)O[C@@H]2[C@@H]1COC(C)(C)O1` yielded an activity, negative = inhibition of 17% [at 11.4 µM].
With `COc1ccc(CNc2nc(-c3ccc4c(c3)OCO4)nc3ccccc23)c(OC)c1` the AC50 was 7.94 µM (active).
For `COc1ccc(C(=O)N2CC3(CC(c4cccc([N+](=O)[O-])c4)=NO3)C[C@H]2C(=O)NCC(N)=O)cc1` (stereo partly drawn), the “activity, negative = inhibition” value was -24.6%.
With `O=C(O)c1nc(-c2ccccc2)[nH]c1C(=O)O` the AC50 was 3.16 µM (active).
In the case of `CC(C)CC(=O)N1CCC(O)(CS(=O)(=O)Cc2ccc(Cl)cc2)CC1`, the “activity, negative = inhibition” value is reported as -5.81%.
With `C=CCC(C)(NCc1ccccc1)c1ccco1` (stereo not drawn) the AC50 was 11.2 µM (active).
In the case of `Cc1cccc2cc(=O)[nH]c(C)c12`, the “activity, negative = inhibition” value is reported as -20%.
In the case of `c1cn(-c2ccnc(-c3ccc4c(c3)OCO4)n2)cn1`, the AC50 is reported as 10 µM (active).
In the case of `COc1cccc(Nc2ncc3nc(C)c(=O)n(CCC#N)c3n2)c1`, the “activity, negative = inhibition” value is reported as -15.9%.
`CC[C@H](NC(=O)c1c(C)c(-c2ccccc2)nc2ccccc12)c1ccccc1` was tested, and the “activity, negative = inhibition” value was -15%.
In the case of `COc1ccc(CN2C(=O)c3ccccc3C(/C=N\OCc3ccc(F)cc3)C2=O)cc1` (stereo not drawn), the AC50 is reported as 2.51 µM (active).
`COCCn1c(=O)c(C)nc2cnc(N3CCN(C)CC3)nc21` was tested, and the “activity, negative = inhibition” value was 5.94%.
In the case of `O=C(NCc1ccccc1)C12CN(Cc3ccccc3)CC1C(c1cccc([N+](=O)[O-])c1)=NO2` (stereo not drawn), the AC50 is reported as 2.51 µM (active).
